Source: PubChem BioAssay (NCI)
About 83,000 compounds went through this panel and 20% of them were active in at least one assay; those are over-represented in the sample as a whole.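 Results are percent growth after 48 hours of single-concentration exposure. 100 means growth as in untreated cells, lower positive values show inhibition; negative values down to -100 show cell death.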 Values without a mark were called inactive. The source made the active and inactive calls. How the source made its calls: active means growth percent below 10; inactive means the rest. *1 amine or outer side, *2 acyl side, *3 side chain or, on linkers, in order; H or OH if unused. Where a SMILES comes first, the peptide text is derived from it. [ ]: non-standard residue; d: D form. The star is where a group is joined. X5 = CCC(=O)CC1CC(C)CC(C(=O)[*:2])N1[*:1]; X4 = CCCCCCCCC(C)C(=O)*; Aib = CC(C)(N)C(=O)O; X6 = CC(CN(C)CCO)N*

Experiments:
Test in all cases: NCI-60 one-dose screen, 48 h (100 = growth as untreated, 0 = no growth, -100 = all killed)
Conditions in all cases: 10 µM unless noted
DU-145 prostate = system: DU-145 prostate
K-562 leukemia = system: K-562 leukemia
MALME-3M melanoma = system: MALME-3M melanoma
MDA-MB-231 breast = system: MDA-MB-231 breast
RXF 393 renal = system: RXF 393 renal
SF-268 CNS = system: SF-268 CNS
SF-295 CNS = system: SF-295 CNS
SF-539 CNS = system: SF-539 CNS
UACC-257 melanoma = system: UACC-257 melanoma
M14 melanoma = system: M14 melanoma

Row | Structure (SMILES) | growth (DU-145 prostate) | growth (K-562 leukemia) | growth (MALME-3M melanoma) | growth (MDA-MB-231 breast) | growth (RXF 393 renal) | growth (SF-268 CNS) | growth (SF-295 CNS) | growth (SF-539 CNS) | growth (UACC-257 melanoma) | growth (M14 melanoma)
1 | O=[N+]([O-])c1ccc(C2N(Cc3ccc(Cl)cc3)CCN2Cc2ccc(Cl)cc2)cc1 | 107% | 67% | 109% | 79.6% | 74.4% | 90.1% | 92.1% | 86.3% | 92% | 86.2%
2 | O=[N+]([O-])c1ccc([I+]c2ccccc2)cc1 | -10.5% (active) | 9.29% (active) | -0.265% (active) | 35.4% | 57.8% | -69.7% (active) | 77.9% | 1.87% (active) | 29.7% | -36.6% (active)
3 | Cn1c(-c2ccccc2)c(/C=C/C2=[N+](C)c3ccccc3C2(C)C)c2ccccc21 | 20.2% | 6.23% (active) | -6.21% (active) | 15.6% | 35.2% | 18% | 11.8% | 11.9% | -51.5% (active) | –
4 | CCOC(=O)C1(C)CCCC1N (stereo not given) | 108% | 101% | 101% | 97% | 104% | 92.4% | 105% | 103% | 113% | 106%
5 | CCC(C)C(N)C(=O)NC(CC(N)=O)C(=O)NC(CC(C)C)C(=O)NC(CCCCN)C(=O)NC(C)C(=O)NC(CC(C)C)C(=O)NC(C)C(=O)NC(C)C(=O)NC(CC(C)C)C(=O)NC(C)C(=O)NC(CCCCN)C(=O)NC(CCCCN)C(=O)NC(C(=O)NC(CC(C)C)C(N)=O)C(C)CC (stereo not given) | 57.9% | 82.5% | 52.1% | 62.1% | 39.6% | 66.8% | 106% | 35.6% | 104% | –
6 | Cc1ccccc1N=C(N)Nc1ccccc1C (tested in a mixture with another compound) | 84.3% | 85.8% | 102% | 68.5% | 94.7% | 72.2% | 104% | 72.4% | 97.5% | –
7 | Cc1cc(C(=C2C=CC(=Nc3ccccc3)C=C2)c2ccc(Nc3ccccc3)cc2)ccc1N | -97.2% (active) | 14.1% | -63.6% (active) | -56% (active) | -93.7% (active) | -68.7% (active) | -71.9% (active) | -60.8% (active) | -91.6% (active) | –
8 | O=C(O)c1cc2c(s1)C(=O)c1sccc1C2=O | -100% (active) | -1.53% (active) | -98.9% (active) | 75% | 34.2% | 45.2% | 57.4% | -66.1% (active) | 48.3% | -96.3% (active)
9 | NC(=Nc1nc(-c2ccccn2)cc2ccccc12)c1ccccn1 | 1.76% (active) | -22.8% (active) | 19% | 47.8% | 1.1% (active) | 13.1% | 17.9% | -18.6% (active) | -4.44% (active) | -55% (active)
10 | O=C(OC12CC3CC(CC(C3)C1)C2)c1ccc(NCc2cc(O)ccc2O)cc1 | 19.9% | -49.3% (active) | -93.5% (active) | -39.8% (active) | -60.8% (active) | -6.88% (active) | -14.7% (active) | -95.6% (active) | 5.57% (active) | –
11 | CCOc1ccc(C(C[N+](=O)[O-])Sc2ccccc2N)cc1 (stereo not given) | -19.9% (active) | 9.12% (active) | 68% | 18.4% | -65.3% (active) | 120% | 40.4% | -44.5% (active) | 59.2% | -41.2% (active)
12 | CCCCCCCCC(C)C(=O)N1CCCC1C(=O)N1C(CC(=O)CC)CC(C)CC1C(=O)NC(C)C(=O)NC(C)(C)C(=O)NC(C)(C)C(=O)NC(C(=O)NC(C)C(=O)NC(C)(C)C(=O)NC(C)(C)C(=O)NC(C)CN(C)CCO)C(C)CC (stereo not given) (X4-P[X5]A[Aib][Aib]IA[Aib][Aib]-X6; configuration not given here) | -84.4% (active) | -52.1% (active) | 13.5% | -94.1% (active) | -56.5% (active) | -15.4% (active) | -26.2% (active) | -77% (active) | -72.1% (active) | –
13 | Cc1cc2cccnc2c2ncccc12 | 20.7% | 14.3% | 49.3% | 44.2% | 13.3% | 15.9% | 28.5% | 13% | -1.02% (active) | –
14 | S=C1SCN(Cc2cccs2)CN1Cc1cccs1 | 110% | 63.6% | 107% | 93.4% | 104% | 100% | 104% | 96.8% | 94.5% | 94.3%
15 | O=C1C=CC(=O)c2c(O)c(CO)c(CO)c(O)c21 | 54.9% | 91.7% | 9.33% (active) | 89.6% | 98% | 111% | 95% | 104% | 94.4% | 14%
16 | CCOC(=O)c1cc(CC)sc1NC(=O)CC(C)=O | 48.2% | 21.8% | 62.2% | 54.9% | 61.7% | 60.1% | 43.2% | 56.1% | 95.6% | 88.6%
17 | O=C1c2ccccc2C(=O)c2c(O)c(Cl)cc(O)c21 | 69.7% | 57% | 71.5% | 95.6% | 103% | 94.4% | 113% | 99.1% | 58.4% | –
18 | Cc1ccc(/C=C2\CNC/C(=C\c3ccc(C)cc3)C2=O)cc1 | -87.5% (active) | -28.5% (active) | 29.4% | -15.9% (active) | -57.4% (active) | -8.61% (active) | -5.11% (active) | -64.5% (active) | -21.1% (active) | –
19 | Cc1ccc2c(c1)sc(-c1ccc(N(C)C)cc1)[n+]2C | 20.4% | -21.7% (active) | 0.435% (active) | 2.82% (active) | 39.7% | 18.5% | -5.75% (active) | 12.5% | 4.53% (active) | –
20 | OC(c1cc(-c2ccc(Cl)cc2)nc2c(Cl)cccc12)C1CCCCN1 (stereo not given) | -96.3% (active) | -30.9% (active) | -50.2% (active) | -71.1% (active) | -98.1% (active) | -65.7% (active) | -80.8% (active) | -72.4% (active) | -77% (active) | –
21 | COc1ccc2nc3cc([N+](=O)[O-])ccc3c(NNc3ccccc3)c2c1 | 89.6% | 90.5% | 90.9% | 66.5% | 46.9% | 56.8% | 56% | 22.6% | 101% | –
22 | C[n+]1ccccc1C[n+]1ccccc1 | 114% | 87.8% | 118% | 122% | 115% | 96.8% | 114% | 106% | 112% | –
23 | COC(=O)Nc1nc2ccc(C3(c4ccc(F)cc4)OCCO3)cc2[nH]1 | 12.2% | 9.31% (active) | 31.1% | 30.3% | 0.251% (active) | 50.5% | 4.04% (active) | -13.9% (active) | 45.5% | 23.3%
24 | O=C(Nc1ccc(Cl)c(Cl)c1)OCc1ccco1 | 54.8% | 15.8% | 68.6% | 52.2% | 56% | 47.8% | 31.6% | 41.8% | 62.6% | 44.9%
25 | Oc1ccc2ccccc2c1N=Nc1ccccn1 | 50.2% | 15.2% | 59.7% | 36.3% | 38.3% | 36% | 26.8% | 15.7% | 17.6% | 15.6%
26 | Oc1cc(Cl)ccc1Cc1ccc(Cl)cc1O | 90% | 37.2% | 32.9% | 59.7% | 73.8% | 65.2% | 32.3% | 56.3% | 58.7% | –
27 | O=C(c1ccccc1)C(Br)C(Br)c1ccccc1 (stereo not given) | 94.7% | 6.6% (active) | -3.62% (active) | 112% | 33.6% | 102% | 82.4% | 108% | 17.3% | 2.17% (active)
28 | CCN(CC)CC(O)c1cc(-c2ccc(Cl)cc2)nc2cc(Cl)ccc12 (stereo not given) | 17.9% | -27.2% (active) | 43% | -3.65% (active) | 28.9% | 42.1% | 31.7% | 18% | -59.8% (active) | –
29 | O=C(c1ccccc1)N(CCCl)C(=O)N(CCCl)C(=O)c1ccccc1 | 109% | 95.5% | 95.2% | 82.1% | 104% | 102% | 81.6% | 94.7% | 101% | 101%
30 | Oc1ccc2ccccc2c1N=Nc1nccs1 | 20.5% | 10.4% | 29.2% | 28.8% | 47.3% | 1.32% (active) | 31.4% | 15.2% | 66% | 26.3%
